In the supplement of paper PMC13380429:

Test system: Vero E6 infected with SARS-CoV-2
Test: inhibition of SARS-CoV-2 cytopathic effect; higher = more antiviral protection, active = above 15
Conditions: 48 h

Measured: inhibition of SARS-CoV-2 cytopathic effect

Cc1ccc(-c2n[nH]c3c2C(c2cccc(O)c2)N(c2ccc(C(=O)O)cc2)C3=O)cc1 (stereo not given)
inactive: 1 nM -0.75% | 8.33 nM -0.46% | 100 nM 3.03% | 833.33 nM 3.6% | 10000 nM 5.17%

COc1cc(NC(=O)c2cccc(-n3cc(NC(=O)Nc4cccc(C)c4)cn3)c2)cc(OC)c1OC
inactive: 1 nM -0.97% | 8.33 nM -0.75% | 100 nM 2.66% | 833.33 nM 0.39% | 10000 nM -0.61%

Cc1ccc(S(=O)(=O)NC(=O)NN2CC3CCCC3C2)cc1 (stereo not given) [gliclazide]
inactive: 1 nM 0.85% | 8.33 nM 1.91% | 100 nM 1.12% | 833.33 nM 2.55% | 10000 nM 2.6%

CC1(C)CCC(C)(C)c2cc(C(=O)Nc3ccc(C(=O)O)cc3)ccc21
inactive: 1 nM 0.12% | 8.33 nM 2.74% | 100 nM 1.53% | 833.33 nM 1.49% | 10000 nM 3.21%

Cc1ccc(C[N+](C)(C)C)o1 [5-methylfurmethiodide]
inactive: 1 nM -1.33% | 8.33 nM -0.75% | 100 nM -0.64% | 833.33 nM -0.84% | 10000 nM 0.7%

CNC(=O)O[C@H]1COc2ccc(N3CCN(C4COC4)CC3)cc2[C@@H]1NC(=O)c1ccc(F)cc1
inactive: 1 nM 1.12% | 8.33 nM -0.75% | 100 nM -1.06% | 833.33 nM 0.34% | 10000 nM 1.4%

CO[C@H]1C[C@H](O[C@@H]2/C(C)=C/C[C@@H]3C[C@@H](C[C@]4(CC[C@H](C)[C@@H](C5CCCCC5)O4)O3)OC(=O)[C@@H]3C=C(C)/C(=N/O)[C@H]4OC/C(=C\C=C\[C@@H]2C)[C@]43O)O[C@@H](C)[C@@H]1O [selamectin]
active: 10000 nM 16.1%
inactive: 1 nM -1.61% | 8.33 nM 0.4% | 100 nM -0.73% | 833.33 nM 2.72%

CC[C@@H]1Cn2c(c3nc(-c4ccccc4)nc-3n(C)c2=O)N1
inactive: 1 nM -0.6% | 8.33 nM -0.25% | 100 nM -1.09% | 833.33 nM 0.66% | 10000 nM 1.21%

O=C(NCCN1CCC2(CC1)C(=O)NCN2c1cccc(F)c1)c1ccc2ccccc2c1
inactive: 1 nM 0.75% | 8.33 nM 3.53% | 100 nM 1.66% | 833.33 nM 1.45%
active: 10000 nM 83.1%

COCCOC(=O)C1=C(C)NC(C)=C(C(=O)OC(C)C)C1c1cccc([N+](=O)[O-])c1 (stereo not given) [nimodipine]
inactive: 1 nM -2.49% | 8.33 nM -0.07% | 100 nM -1% | 833.33 nM 1.52% | 10000 nM 1.16%

C[C@H](Nc1cc2c(-c3ccc4c(c3)OCO4)noc2cn1)c1ccccc1
inactive: 1 nM 0.3% | 8.33 nM -0.01% | 100 nM -0.1% | 833.33 nM -0.91% | 10000 nM -1.26%

CC(=O)OCC(CCn1cnc2cnc(N)nc21)COC(C)=O [famciclovir]
inactive: 1 nM -0.42% | 8.33 nM -2.15% | 100 nM -3.04% | 833.33 nM -0.25% | 10000 nM -2.48%

N[C@@H](Cc1cc(CP(=O)(O)O)cc(-c2ccccc2Cl)c1)C(=O)O
inactive: 1 nM 8.76% | 8.33 nM 0.31% | 100 nM 1.79% | 833.33 nM 1.85% | 10000 nM 1.74%

O=c1c(O)c(-c2ccc(O)c(O)c2)oc2cc(O)ccc12 [fisetin]
inactive: 1 nM 0.55% | 8.33 nM -1.12% | 100 nM 0.7% | 833.33 nM -0.95% | 10000 nM -1.68%

O=C(NC1CCNCC1)c1n[nH]cc1NC(=O)c1c(Cl)cccc1Cl
inactive: 1 nM -0.55% | 8.33 nM -2.6% | 100 nM -1.5% | 833.33 nM -1.53% | 10000 nM 2.5%

O=c1[nH]c(=O)n([C@H]2C[C@H](O)[C@@H](CO)O2)cc1F [floxuridine]
inactive: 1 nM 1.42% | 8.33 nM 1.34% | 100 nM -1.95% | 833.33 nM -2.04% | 10000 nM -4.05%

CCN(c1ccccc1)c1cc(=NC)n(C)c(C)n1
inactive: 1 nM -6.18% | 8.33 nM -5.43% | 100 nM -5.42% | 833.33 nM -2.51% | 10000 nM -0.53%

CCCc1c(OCCCOc2ccc(OCC(=O)O)cc2)ccc(C(C)=O)c1O
inactive: 1 nM 3.84% | 8.33 nM -0.07% | 100 nM 1.16% | 833.33 nM 1.63% | 10000 nM 1.76%
